# The supplement of paper PMC8728848
# Shown is part of a subset that was picked to be rich in the strongest signals.
# B1: CBM13 2a (Mycobacterium tuberculosum), P64849 (protein)
# chain: DGPVQLKSRLGDVCLDAPSGSWFSPLVINPCNGTDFQRWNLTDDRQVESVAFPGECVNIGNALWARLQPCVNWISQHWTVQPDGLVKSDLDACLTVLGGPDPGTWVSTRWCDPNAPDQQWDSVPLEHHHHHH
# How the values were obtained:
# Experiment in all cases: glycan array binding signal (z-score within array); higher = stronger binding
# Conditions in all cases: glycan notation: IUPAC condensed, linker removed
# Fuc(a1-2)Gal(b1-4)GlcNAc = target: Fuc(a1-2)Gal(b1-4)GlcNAc
# Summary of the method: (§1)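 Columns mapping to the same glycan were averaged after glycan names were converted to IUPAC-condensed notation. The data come from 3228 arrays in the Consortium for Functional Glycomics database, limited to those with an available protein sequence. Binding is reported as a within-array Z-score averaged across arrays of one protein sequence and across linkers.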
# [1] = target: Fuc(a1-2)Gal(b1-4)GlcNAc(b1-2)Man(a1-3)[Fuc(a1-2)Gal(b1-4)GlcNAc(b1-2)Man(a1-6)]Man(b1-4)GlcNAc(b1-4)[Fuc(a1-6)]GlcNAc
# Summary of the method: as §1
# [2] = target: Fuc(a1-2)Gal(b1-4)GlcNAc(b1-3)Gal(b1-4)GlcNAc
# Summary of the method: as §1
# Fuc(a1-2)[Gal(a1-3)]Gal = target: Fuc(a1-2)[Gal(a1-3)]Gal
# Summary of the method: as §1
# [3] = target: Fuc(a1-2)[GalNAc(a1-3)]Gal(b1-4)GlcNAc(b1-6)GalNAc
# Summary of the method: as §1
# [4] = target: Fuc(a1-2)[GalNAc(a1-3)]Gal(b1-4)[Fuc(a1-3)]GlcNAc
# Summary of the method: as §1
# [5] = target: Fuc(a1-3)[GalNAc(b1-4)]GlcNAc
# Summary of the method: as §1
# [6] = target: Gal(a1-3)Gal(b1-3)GlcNAc(b1-3)GalNAc
# Summary of the method: as §1
# [7] = target: Gal(a1-3)Gal(b1-3)GlcNAc(b1-6)GalNAc
# Summary of the method: as §1
# [8] = target: Gal(a1-3)Gal(b1-4)GlcNAc(b1-2)Man(a1-3)[Gal(a1-3)Gal(b1-4)GlcNAc(b1-2)Man(a1-6)]Man(b1-4)GlcNAc(b1-4)GlcNAc
# Summary of the method: as §1
# [9] = target: Gal(a1-4)Gal(b1-4)GlcNAc(b1-3)Gal(b1-4)Glc
# Summary of the method: as §1
# Gal(b1-3)Gal(b1-4)GlcNAc = target: Gal(b1-3)Gal(b1-4)GlcNAc
# Summary of the method: as §1
# [10] = target: Gal(b1-3)GalNAc(b1-4)Gal(b1-4)Glc
# Summary of the method: as §1
# [11] = target: Gal(b1-3)GlcNAc(b1-2)Man(a1-3)[GlcNAc(b1-4)][Gal(b1-3)GlcNAc(b1-2)Man(a1-6)]Man(b1-4)GlcNAc(b1-4)GlcNAc
# Summary of the method: as §1
# [12] = target: Gal(b1-3)GlcNAc(b1-6)Gal(b1-4)GlcNAc
# Summary of the method: as §1
# [13] = target: Gal(b1-3)[Fuc(a1-4)]GlcNAc(b1-3)Gal(b1-4)[Fuc(a1-3)]GlcNAc
# Summary of the method: as §1
# [14] = target: Gal(b1-4)GalNAc(b1-3)[Fuc(a1-2)]Gal(b1-4)GlcNAc
# Summary of the method: as §1
# [15] = target: Gal(b1-4)GlcNAc(b1-2)Man(a1-3)[Gal(b1-4)GlcNAc(b1-2)Man(a1-6)]Man(b1-4)GlcNAc(b1-4)[Fuc(a1-6)]GlcNAc
# Summary of the method: as §1
# [16] = target: Gal(b1-4)GlcNAc(b1-3)Gal(b1-3)GlcNAc
# Summary of the method: as §1
# [17] = target: Gal(b1-4)GlcNAc(b1-3)Gal(b1-4)GlcNAc(b1-2)Man(a1-3)[Gal(b1-4)GlcNAc(b1-3)Gal(b1-4)GlcNAc(b1-2)Man(a1-6)]Man(b1-4)GlcNAc(b1-4)GlcNAc
# Summary of the method: as §1
# [18] = target: Gal(b1-4)GlcNAc(b1-3)Gal(b1-4)GlcNAc(b1-3)Gal(b1-4)GlcNAc(b1-2)Man(a1-3)[Gal(b1-4)GlcNAc(b1-3)Gal(b1-4)GlcNAc(b1-3)Gal(b1-4)GlcNAc(b1-2)Man(a1-6)]Man(b1-4)GlcNAc(b1-4)GlcNAc
# Summary of the method: as §1
# [19] = target: Gal(b1-4)GlcNAc(b1-3)Gal(b1-4)GlcNAc(b1-3)GalNAc
# Summary of the method: as §1
# [20] = target: Gal(b1-4)GlcNAc(b1-3)Gal(b1-4)GlcNAc(b1-3)[Gal(b1-4)GlcNAc(b1-3)Gal(b1-4)GlcNAc(b1-6)]GalNAc
# Summary of the method: as §1
# [21] = target: Gal(b1-4)GlcNAc(b1-3)Gal(b1-4)GlcNAc(b1-6)[Gal(b1-3)]GalNAc
# Summary of the method: as §1
# Gal4S(b1-4)GlcNAc = target: Gal4S(b1-4)GlcNAc
# Summary of the method: as §1
# Gal6P(b1-4)GlcNAc = target: Gal6P(b1-4)GlcNAc
# Summary of the method: as §1
# GalNAc(b1-3)GalNAc = target: GalNAc(b1-3)GalNAc
# Summary of the method: as §1
# GalNAc(b1-6)GalNAc = target: GalNAc(b1-6)GalNAc
# Summary of the method: as §1
# [22] = target: GlcNAc(b1-2)[GlcNAc(b1-4)]Man(a1-3)[GlcNAc(b1-4)][GlcNAc(b1-2)[GlcNAc(b1-6)]Man(a1-6)]Man(b1-4)GlcNAc(b1-4)[Fuc(a1-6)]GlcNAc
# Summary of the method: as §1
# [23] = target: GlcNAc(b1-2)[GlcNAc(b1-6)]Man(a1-6)[GlcNAc(b1-2)Man(a1-3)]Man(b1-4)GlcNAc(b1-4)GlcNAc
# Summary of the method: as §1
# [24] = target: GlcNAc(b1-3)Gal(b1-4)GlcNAc(b1-3)Gal(b1-4)GlcNAc(b1-3)Gal(b1-4)GlcNAc(b1-3)Gal(b1-4)GlcNAc(b1-2)Man(a1-3)[GlcNAc(b1-3)Gal(b1-4)GlcNAc(b1-3)Gal(b1-4)GlcNAc(b1-3)Gal(b1-4)GlcNAc(b1-3)Gal(b1-4)GlcNAc(b1-2)Man(a1-6)]Man(b1-4)GlcNAc(b1-4)[Fuc(a1-6)]GlcNAc
# Summary of the method: as §1
# [25] = target: GlcNAc(b1-4)Gal(b1-4)GlcNAc
# Summary of the method: as §1
# [26] = target: GlcNAc(b1-4)GlcNAc(b1-4)GlcNAc(b1-4)GlcNAc(b1-4)GlcNAc
# Summary of the method: as §1
# [27] = target: GlcNAc6S(b1-3)Gal(b1-4)GlcNAc
# Summary of the method: as §1
# [28] = target: Man(a1-2)Man(a1-3)[Man(a1-2)Man(a1-6)]Man(a1-6)[Man(a1-2)Man(a1-2)Man(a1-3)]Man
# Summary of the method: as §1
# [29] = target: Man(a1-3)[Man(a1-6)]Man(a1-6)[Man(a1-2)Man(a1-3)]Man(b1-4)GlcNAc(b1-4)GlcNAc
# Summary of the method: as §1
# [30] = target: Neu5Ac(a2-3)Gal(b1-3)GalNAc6S
# Summary of the method: as §1
# [31] = target: Neu5Ac(a2-3)Gal(b1-3)GlcNAc(b1-2)Man(a1-3)[GlcNAc(b1-4)][Neu5Ac(a2-3)Gal(b1-3)GlcNAc(b1-2)Man(a1-6)]Man(b1-4)GlcNAc(b1-4)GlcNAc
# Summary of the method: as §1
# [32] = target: Neu5Ac(a2-3)Gal(b1-3)[Neu5Ac(a2-6)]GlcNAc(b1-3)[Fuc(a1-3)[Gal(b1-4)]GlcNAc(b1-6)]Gal(b1-4)Glc
# Summary of the method: as §1
# [33] = target: Neu5Ac(a2-3)Gal(b1-4)GlcNAc(b1-2)[Neu5Ac(a2-3)Gal(b1-4)GlcNAc(b1-2)]Man(a1-6)[Neu5Ac(a2-3)Gal(b1-4)GlcNAc(b1-2)Man(a1-3)][GlcNAc(b1-4)]Man(b1-4)GlcNAc(b1-4)GlcNAc
# Summary of the method: as §1
# [34] = target: Neu5Ac(a2-3)Gal(b1-4)GlcNAc(b1-2)[Neu5Ac(a2-3)Gal(b1-4)GlcNAc(b1-6)]Man(a1-6)[Neu5Ac(a2-3)Gal(b1-4)GlcNAc(b1-2)Man(a1-3)]Man(b1-4)GlcNAc(b1-4)GlcNAc
# Summary of the method: as §1
# [35] = target: Neu5Ac(a2-3)Gal(b1-4)GlcNAc(b1-3)Gal(b1-4)GlcNAc
# Summary of the method: as §1
# [36] = target: Neu5Ac(a2-3)Gal(b1-4)GlcNAc(b1-3)Gal(b1-4)GlcNAc(b1-2)Man(a1-3)[Neu5Ac(a2-3)Gal(b1-4)GlcNAc(b1-3)Gal(b1-4)GlcNAc(b1-2)Man(a1-6)]Man(b1-4)GlcNAc(b1-4)GlcNAc
# Summary of the method: as §1
# [37] = target: Neu5Ac(a2-3)Gal(b1-4)GlcNAc(b1-3)Gal(b1-4)GlcNAc(b1-3)Gal(b1-4)GlcNAc(b1-2)Man(a1-3)[Neu5Ac(a2-3)Gal(b1-4)GlcNAc(b1-3)Gal(b1-4)GlcNAc(b1-3)Gal(b1-4)GlcNAc(b1-2)Man(a1-6)]GalNAc
# Summary of the method: as §1
# [38] = target: Neu5Ac(a2-3)Gal6S(b1-4)[Fuc(a1-3)]GlcNAc
# Summary of the method: as §1
# [39] = target: Neu5Ac(a2-3)[GalNAc(b1-4)]Gal(b1-4)GlcNAc(b1-3)GalNAc
# Summary of the method: as §1
# [40] = target: Neu5Ac(a2-6)Gal(b1-4)GlcNAc(b1-2)Man(a1-3)Man(b1-4)GlcNAc(b1-4)GlcNAc
# Summary of the method: as §1
# [41] = target: Neu5Ac(a2-6)Gal(b1-4)GlcNAc(b1-3)Gal(b1-4)GlcNAc(b1-3)Gal(b1-4)GlcNAc(b1-2)Man(a1-3)[Neu5Ac(a2-6)Gal(b1-4)GlcNAc(b1-3)Gal(b1-4)GlcNAc(b1-3)Gal(b1-4)GlcNAc(b1-2)Man(a1-6)]GalNAc
# Summary of the method: as §1
# [42] = target: Neu5Ac(a2-6)Gal(b1-4)GlcNAc(b1-3)Gal(b1-4)GlcNAc(b1-3)[Neu5Ac(a2-6)Gal(b1-4)GlcNAc(b1-3)Gal(b1-4)GlcNAc(b1-6)]GalNAc
# Summary of the method: as §1
# [43] = target: Neu5Ac(a2-8)Neu5Ac(a2-3)Gal(b1-4)Glc
# Summary of the method: as §1
binder,measurement,setting,value
B1,glycan array binding signal (z-score),Fuc(a1-2)Gal(b1-4)GlcNAc,-0.294
same,glycan array binding signal (z-score),[1],0.023
same,glycan array binding signal (z-score),[2],-0.362
same,glycan array binding signal (z-score),Fuc(a1-2)[Gal(a1-3)]Gal,-0.26
same,glycan array binding signal (z-score),[3],-0.303
same,glycan array binding signal (z-score),[4],0.434
same,glycan array binding signal (z-score),[5],-0.31
same,glycan array binding signal (z-score),[6],-0.132
same,glycan array binding signal (z-score),[7],-0.286
same,glycan array binding signal (z-score),[8],-0.178
same,glycan array binding signal (z-score),[9],-0.267
same,glycan array binding signal (z-score),Gal(b1-3)Gal(b1-4)GlcNAc,-0.121
same,glycan array binding signal (z-score),[10],-0.32
same,glycan array binding signal (z-score),[11],-0.203
same,glycan array binding signal (z-score),[12],-0.345
same,glycan array binding signal (z-score),[13],-0.184
same,glycan array binding signal (z-score),[14],-0.335
same,glycan array binding signal (z-score),[15],0.207
same,glycan array binding signal (z-score),[16],-0.187
same,glycan array binding signal (z-score),[17],3.82
same,glycan array binding signal (z-score),[18],3.22
same,glycan array binding signal (z-score),[19],6.08
same,glycan array binding signal (z-score),[20],4.69
same,glycan array binding signal (z-score),[21],5.73
same,glycan array binding signal (z-score),Gal4S(b1-4)GlcNAc,-0.154
same,glycan array binding signal (z-score),Gal6P(b1-4)GlcNAc,-0.708
same,glycan array binding signal (z-score),GalNAc(b1-3)GalNAc,-0.167
same,glycan array binding signal (z-score),GalNAc(b1-6)GalNAc,-0.3
same,glycan array binding signal (z-score),[22],-0.406
same,glycan array binding signal (z-score),[23],0.094
same,glycan array binding signal (z-score),[24],-0.169
same,glycan array binding signal (z-score),[25],-0.553
same,glycan array binding signal (z-score),[26],-0.213
same,glycan array binding signal (z-score),[27],-0.288
same,glycan array binding signal (z-score),[28],-0.338
same,glycan array binding signal (z-score),[29],6.51
same,glycan array binding signal (z-score),[30],-0.262
same,glycan array binding signal (z-score),[31],-0.103
same,glycan array binding signal (z-score),[32],-0.258
same,glycan array binding signal (z-score),[33],-0.048
same,glycan array binding signal (z-score),[34],-0.017
same,glycan array binding signal (z-score),[35],-0.249
same,glycan array binding signal (z-score),[36],7.02
same,glycan array binding signal (z-score),[37],9.05
same,glycan array binding signal (z-score),[38],-0.271
same,glycan array binding signal (z-score),[39],4.49
same,glycan array binding signal (z-score),[40],-0.031
same,glycan array binding signal (z-score),[41],4.67
same,glycan array binding signal (z-score),[42],8.64
same,glycan array binding signal (z-score),[43],-0.117
